Measured values reported in PubChem BioAssay AID1159580 (chemical genetic matrix, 2015).
Screen size: about 5,500 compounds; about 2,000 (36%) were called active. Inconclusive results (about 18%) are left out. No stated cut-off is given here; in the data, active means normalized growth mostly below about 0.91 (no sharp cut-off); inconclusive means no clear call, values can overlap the other calls; inactive means mostly above about 0.92. The list shows a part of the results.

Assay: chemical genetic growth profiling, strain panel (AID 1159580);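 further: tested at 20 µM; growth read once vehicle control cultures reached saturation at 30 °C; 1 = growth at the plate median or of vehicle wells; lower values mean less growth of the strain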
Settings: growth OD

Measured: normalized growth

C[C@H]1[C@H](C)CC[C@]2(CO)CC[C@]3(C)C(=CCC4[C@@]5(C)CC[C@H](O)C(C)(C)C5CC[C@]43C)[C@H]12 (some centres not stated)
inactive: S. cerevisiae deletion strains, locus YKL009W, strain mrt4, active compounds read low 1.01 | S. cerevisiae deletion strains, locus YKL068W, active compounds read low 1.02 | S. cerevisiae deletion strains, locus YKL085W, strain MDH1 (second series), active compounds read low 1.04 | S. cerevisiae deletion strains, locus YKL085W, strain MDH1, active compounds read low 1.04 | S. cerevisiae deletion strains, locus YKL160W, strain elf1, active compounds read low 0.995 | S. cerevisiae deletion strains, locus YKL190W, strain CNB1, active compounds read low 1.01 | S. cerevisiae deletion strains, locus YKR001C, strain vps1, active compounds read low 1.03 | S. cerevisiae deletion strains, locus YKR026C, strain gcn3, active compounds read low 0.997 | S. cerevisiae deletion strains, locus YKR091W, strain srl3, active compounds read low 0.988 | S. cerevisiae deletion strains, locus YLL001W, strain dnm1, active compounds read low 1.01 | S. cerevisiae deletion strains, locus YLL026W, active compounds read low 1.01 | S. cerevisiae deletion strains, locus YLL041C, strain sdh2, active compounds read low 1 | S. cerevisiae deletion strains, locus YLR027C, strain aat2, active compounds read low 0.976 | S. cerevisiae deletion strains, locus YLR039C, strain RIC1, active compounds read low 1.08 | S. cerevisiae deletion strains, locus YLR058C, strain SHM2, active compounds read low 1.02 | S. cerevisiae deletion strains, locus YLR102C, strain apc9, active compounds read low 1.02 | S. cerevisiae deletion strains, locus YLR113W, strain HOG1, active compounds read low 0.967 | S. cerevisiae deletion strains, locus YLR221C, strain rsa3, active compounds read low 0.986 | S. cerevisiae deletion strains, locus YLR258W, strain gsy2, active compounds read low 0.989 | S. cerevisiae deletion strains, locus YLR262C, strain YPT6 (second series), active compounds read low 1.04 | S. cerevisiae deletion strains, locus YLR262C, strain YPT6, active compounds read low 1.08 | S. cerevisiae deletion strains, locus YLR268W, strain sec22, active compounds read low 1.03 | S. cerevisiae deletion strains, locus YLR320W, strain mms22, active compounds read low 0.987 | S. cerevisiae deletion strains, locus YLR330W, strain CHS5, active compounds read low 1.01 | S. cerevisiae deletion strains, locus YLR342W, strain FKS1 (second series), active compounds read low 1 | S. cerevisiae deletion strains, locus YLR342W, strain FKS1, active compounds read low 0.989 | S. cerevisiae deletion strains, locus YLR357W, strain rsc2, active compounds read low 0.999 | S. cerevisiae deletion strains, locus YLR370C, strain arc18, active compounds read low 1 | S. cerevisiae deletion strains, locus YLR371W, strain rom2, active compounds read low 1.03 | S. cerevisiae deletion strains, locus YLR384C, strain iki3, active compounds read low 0.974 | S. cerevisiae deletion strains, locus YLR418C, strain cdc73, active compounds read low 1.03 | S. cerevisiae deletion strains, locus YML016C, strain PPZ1, active compounds read low 1.02 | S. cerevisiae deletion strains, locus YML032C, strain rad52, active compounds read low 1.02 | S. cerevisiae deletion strains, locus YML120C, strain ndi1, active compounds read low 0.988 | S. cerevisiae deletion strains, locus YML124C, strain tub3, active compounds read low 1.03 | S. cerevisiae deletion strains, locus YMR058W, strain fet3, active compounds read low 1 | S. cerevisiae deletion strains, locus YMR078C, strain ctf18, active compounds read low 1.03 | S. cerevisiae deletion strains, locus YMR125W, strain sto1, active compounds read low 1.01 | S. cerevisiae deletion strains, locus YMR129W, active compounds read low 0.988 | S. cerevisiae deletion strains, locus YMR205C, strain PFK2, active compounds read low 0.98 | S. cerevisiae deletion strains, locus YMR223W, strain ubp8, active compounds read low 1.02 | S. cerevisiae deletion strains, locus YMR231W, strain pep5, active compounds read low 1 | S. cerevisiae deletion strains, locus YMR263W, strain SAP30, active compounds read low 1.01 | S. cerevisiae deletion strains, locus YMR307W, strain GAS1, active compounds read low 1.06 | S. cerevisiae deletion strains, locus YNL067W, strain RPL9B, active compounds read low 1.01 | S. cerevisiae deletion strains, locus YNL071W, strain lat1, active compounds read low 0.995 | S. cerevisiae deletion strains, locus YNL183C, strain NPR1, active compounds read low 0.967 | S. cerevisiae deletion strains, locus YNL209W, strain ssb2, active compounds read low 0.988 | S. cerevisiae deletion strains, locus YNL233W, strain BNI4, active compounds read low 1.01 | S. cerevisiae deletion strains, locus YNL248C, strain rpa49, active compounds read low 1 | S. cerevisiae deletion strains, locus YNL250W, strain rad50, active compounds read low 1.04 | S. cerevisiae deletion strains, locus YNL271C, strain bni1, active compounds read low 1.02 | S. cerevisiae deletion strains, locus YNL298W, strain CLA4, active compounds read low 1.01 | S. cerevisiae deletion strains, locus YNL307C, strain MCK1, active compounds read low 1.04 | S. cerevisiae deletion strains, locus YNL322C, strain KRE1 (second series), active compounds read low 0.99 | S. cerevisiae deletion strains, locus YNR049C, strain mso1, active compounds read low 0.99 | S. cerevisiae deletion strains, locus YNR052C, strain pop2, active compounds read low 1.01 | S. cerevisiae deletion strains, locus YOL006C, strain TOP1, active compounds read low 1.07 | S. cerevisiae deletion strains, locus YOL012C, strain htz1 1.12 | S. cerevisiae deletion strains, locus YOL147C, strain pex11, active compounds read low 1.02 | S. cerevisiae deletion strains, locus YOR001W, strain rrp6, active compounds read low 0.946 | S. cerevisiae deletion strains, locus YOR061W, strain CKA2, active compounds read low 1.01 | S. cerevisiae deletion strains, locus YOR069W, strain VPS5, active compounds read low 1.01 | S. cerevisiae deletion strains, locus YOR070C, strain gyp1, active compounds read low 0.975 | S. cerevisiae deletion strains, locus YOR080W, strain dia2, active compounds read low 0.992 | S. cerevisiae deletion strains, locus YOR083W, strain WHI5, active compounds read low 0.995 | S. cerevisiae deletion strains, locus YOR106W, strain vam3, active compounds read low 1.01 | S. cerevisiae deletion strains, locus YOR136W, strain idh2, active compounds read low 1.03 | S. cerevisiae deletion strains, locus YOR144C, strain elg1, active compounds read low 1.02 | S. cerevisiae deletion strains, locus YOR184W, strain ser1, active compounds read low 1.01 | S. cerevisiae deletion strains, locus YOR231W, strain MKK1, active compounds read low 0.996 | S. cerevisiae deletion strains, locus YOR265W, strain rbl2, active compounds read low 0.986 | S. cerevisiae deletion strains, locus YOR270C, strain vph1, active compounds read low 0.984 | S. cerevisiae deletion strains, locus YOR290C, strain snf2, active compounds read low 0.998 | S. cerevisiae deletion strains, locus YOR316C, strain cot1, active compounds read low 1.03 | S. cerevisiae deletion strains, locus YPL051W, strain arl3, active compounds read low 0.998 | S. cerevisiae deletion strains, locus YPL078C, strain atp4, active compounds read low 0.993 | S. cerevisiae deletion strains, locus YPL106C, strain sse1, active compounds read low 1.09 | S. cerevisiae deletion strains, locus YPL240C, strain hsp82, active compounds read low 1.01 | S. cerevisiae deletion strains, locus YPL241C, strain CIN2, active compounds read low 0.995 | S. cerevisiae deletion strains, locus YPL256C, strain CLN2, active compounds read low 1.07 | S. cerevisiae deletion strains, locus YPR119W, strain clb2, active compounds read low 1.03 | S. cerevisiae deletion strains, locus YPR141C, strain kar3, active compounds read low 1.04 | S. cerevisiae deletion strains, locus YPR163C, strain tif3, active compounds read low 1.03 | S. cerevisiae deletion strains, locus YPR167C, strain met16, active compounds read low 1.02 | S. cerevisiae deletion strains, strain wtn01, active compounds read low 1.01 | S. cerevisiae strains, strain wild type, active compounds read low 1
